This is an account of results in PubChem BioAssay (NCATS).

Assay [1] deals with Lysosomal acid glucosylceramidase (Homo sapiens) (UniProt P04062). In words: Glucocerebrosidase-p2 (AID 348; in the data active = potency below about 10 µM; note: potency is the fitted concentration of half-maximal effect). The note with it: purified GBA, blue fluorogenic substrate, 40 min. In short, it runs like this:
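Compounds titrated from 0.6 nM upwards against 0.2 nM enzyme in pH 5.9 citric acid/KH2PO4, taurocholate, tween-20; blue fluorogenic substrate 80 uM, 40 min room temperature, stopped and read Ex 365/Em 440 for AC50.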

A short description of assay [2]: AP1 Signaling Pathway (AID 357). Note: % is set by controls: 0 for no effect and ±100 for the full control effect. The settings on record: ME-180 AP-1-bla reporter, EGF-induced, beta-lactamase ratio, 5 h; at 7.69 µM (top of the series) unless noted. In short, it runs like this: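 Modulation of EGF-driven AP-1 transcription was assessed with a beta-lactamase reporter in ME-180 cells. Compound and EC50 EGF were co-incubated 5 hours at 37 °C before 2.5-hour CCF4 loading at room temperature and dual-emission reading.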

Assay [3] in a line: NFAT Signaling Pathway (AID 444).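 Note: carbachol stimulus at about its EC50 of 1 µM final; % is set by controls: 0 for no effect and ±100 for the full control effect.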 The note with it: Jurkat NFAT-bla M1, carbachol, beta-lactamase ratio, 5 h; at 7.69 µM (top of the series) unless noted. In short, it runs like this:
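Read-out: CCF4 FRET ratio (460 nm/530 nm) after 1 h RT dye loading, used for %activity and AC50 from titration series. Cells: Jurkat NFAT-β-lactamase/M1 line, treated with compound plus 1 uM carbachol for 5 h, 37 °C.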

A short description of assay [4]: Stat Signaling Pathway (AID 446).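 Note: ME-180 cervical cancer cells given 40 pM IL-6 alongside compound; SIE-controlled beta-lactamase reporter measured as 460/530 nm FRET emission ratio; % is set by controls: 0 for no effect and ±100 for the full control effect.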 The note with it: ME-180 SIE beta-lactamase reporter, IL-6 stimulated, 5 h; at 7.69 µM (top of the series) unless noted. In short, it runs like this: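 Reporter line: ME-180 cervical carcinoma, SIE-beta-lactamase. Treatment: compound with 40 pM IL-6, 5 hrs, 37 C, in low-serum OPTI-MEM with 10 mM HEPES pH 7.3. Detection: 460/530 nm fluorescence.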

For assay [5], the target named is Glucocorticoid receptor (Homo sapiens) (UniProt P04150). In words: GR-GFP Redistribution (AID 450;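 active = compounds whose dose series gives a full or clear partial fitted curve of increased nuclear translocation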; note: potency is the fitted concentration of half-maximal effect). The settings on record: U2OS GR-GFP nuclear translocation, laser cytometry, 2 h.
The target in assay [6] is Mitogen-activated protein kinase 10 (Mus musculus) (UniProt Q61831). Nature of the assay: JNK3 AlphaScreen Assay (AID 530).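 Note: kinase came from lysate of stimulated human HepG2 cells; signal reports phosphorylation of biotinylated GST-cJun 1-79 at Ser73 with 10 µM ATP; % is set by controls: 0 for no effect and ±100 for the full control effect.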 The settings on record: JNK3 lysate, c-Jun phosphorylation; series mostly up to 57.1 µM. An outline of the steps: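 Room-temperature AlphaScreen kinase assay; pre-activated HepG2 lysate as JNK3 source, biotin-GST-cJun(1-79) substrate, 10 uM ATP, compound 15 min preincubation.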
In general terms: Alpha assays give light when donor and acceptor beads are brought close together.

Assay [7] concerns the target 3',5'-cyclic-AMP phosphodiesterase 4B (Homo sapiens) (UniProt Q07343). In words: qHTS Assay for Inhibitors of PDE-IV (AID 607; active = well fitted activation curve with a large enough effect in the main read-out, with a control signal flat, not every such curve was filed as active; note: % of control where 0% means no effect). The note with it: HEK293 ACTOne CNG channel cells, membrane potential fluorescence; series mostly up to 22.9 µM. An outline of the steps:
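Cell-based read-out of cAMP via a modified cyclic nucleotide-gated channel and membrane potential dye (535/590 nm) in HEK293 cells expressing PDE4 endogenously. Compounds tested up to 22.9 uM final; 100 uM RO 20-1724 reference.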

In assay [8] the target is Cytochrome P450 3A4 (Homo sapiens) (UniProt P08684). In words: qHTS Assay for Inhibitors and Substrates of Cytochrome P450 3A4 (AID 884; active = well fitted curve in the direction sought with a large enough effect; an effect the other way counts as inactive or inconclusive; note: potency is the fitted concentration of half-maximal effect; nearly all actives have a fitted effect of over 50% in size). The note with it: recombinant CYP3A4, Luciferin-PPXE luminescence; series mostly up to 57.1 µM. An outline of the steps:
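20 nM human CYP3A4 with 25 uM Luciferin-PPXE (at KM) in 200 mM KPO4, preincubated 10 min with compound; NADPH regeneration started a 60 min RT reaction. Luciferin detected by luminescence, normalized to 57 uM ketoconazole as full inhibition.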
(Quantitative high-throughput screening tests each substance at several concentrations.)

The target is the same in assay [9]. Nature of the assay: qHTS Assay for Activators of Cytochrome P450 3A4 (AID 885; active = well fitted curve in the direction sought with a large enough effect; an effect the other way counts as inactive or inconclusive; note: nearly all actives have a fitted effect of over 65% in size). The settings on record: recombinant CYP3A4, Luciferin-PPXE luminescence, 60 min; series mostly up to 57.1 µM. An outline of the steps: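 Signal was normalized against complete inhibition by 57 uM ketoconazole. The reaction used 20nM CYP3A4 with 25uM Luciferin-PPXE, 10-min compound preincubation and a 60-min NADPH-supported step at RT.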

Assay [10] can be described thus: qHTS Assay for Lipid Storage Modulators (AID 1519; calls by dose curve). The note with it: Drosophila S3 cells, BODIPY lipid droplet/cell ratio, laser cytometry, cells loaded with oleic acid; for activity change, negative = inhibition: at 57.5 µM (top of the series). An outline of the steps:
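Cells seeded at 5,000 per well were treated with compounds over a concentration series and loaded with oleic acid (400 uM, as added). Lipid droplet fluorescence (488 nm excitation, 500-530 nm channel) was read by laser-scanning cytometry and normalized to 20 uM Triacsin C.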

The nature of assay [11]: Primary qHTS for small molecule stabilizers of the endoplasmic reticulum resident proteome: Secreted ER Calcium Modulated Protein (SERCaMP) assay (AID 1508630; active = well fitted curve in the direction sought with a large enough effect; an effect the other way counts as inactive or inconclusive; note: % is set by controls: 0 for no effect and ±100 for the full control effect). The settings on record: SH-SY5Y GLuc-SERCaMP (Gaussia luciferase released on ER calcium loss) secretion, thapsigargin, luminescence; series mostly up to 38.4 µM. In short, it runs like this:
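GLuc-SERCaMP-expressing SH-SY5Y cells, pretreated 16 h with compound, are challenged with thapsigargin to empty ER calcium stores; after 4 h, coelenterazine is added directly to the medium and luminescence is imaged.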

Assay [12] deals with Glucocorticoid receptor (Homo sapiens) (UniProt P04150). Nature of the assay: GR-EFC Redistribution (AID 451; calls by dose curve; note: potency is the fitted concentration of half-maximal effect). The settings on record: CHO-K1 GR-EFC translocation, beta-gal luminescence, 2 h. In short, it runs like this: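 Translocation of GR-ED fusion to nuclear EA restores b-gal, read by luminescence after 1 h room-temperature detection. Engineered CHO-K1 biosensor cells, 1,000/well, exposed 2 h at 37 C to titrations up to 46 uM final.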

The nature of assay [13]: Confirmation and Secondary Assay for Modulators of Hemoglobin Beta Chain Splicing at IVS2 654 locus (AID 910; active = well fitted curve in the direction sought with a large enough effect; an effect the other way counts as inactive or inconclusive;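 note: HeLa cells stably carrying EGFP split by mutant beta-globin IVS2-654 intron; % of control where 0% means no effect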). The note with it: HeLa EGFP-654 splicing reporter, GFP fluorescence, 48 h; series mostly up to 38.3 µM. In short, it runs like this: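 Readout: per-well total peak green fluorescence (488 nm ex, 500–520 nm em) from objects 5–250 µm, reflecting correct splicing of an EGFP-654 reporter. Compounds were applied for 2 days at 37 °C to overnight-plated HeLa EGFP-654 cells; controls were DMSO and 500 nM IVS2-654 PNA.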

Assay [14] in a line: Confirmation and Secondary Assay for Modulators of Hemoglobin Beta Chain Splicing at IVS2 705 locus (AID 930; active = well fitted curve in the direction sought with a large enough effect; an effect the other way counts as inactive or inconclusive; note: % of control where 0% means no effect). The note with it: HeLa EGFP-705 splicing reporter, GFP fluorescence, 48 h; series mostly up to 38.3 µM. An outline of the steps: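 HeLa cells stably carrying EGFP interrupted by mutant beta-globin intron 2 (IVS2-705) treated 2 days at 37C with compound; 500 nM antisense PNA as control. Correct splicing read as total peak GFP intensity per well by laser-scanning cytometry.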

The target of assay [15] is Cytochrome P450 1A2 (Homo sapiens) (UniProt P05177). In words: p450-cyp1a2 (AID 410; calls by dose curve; note: potency is the fitted concentration of half-maximal effect). The settings on record: recombinant CYP1A2, luciferin-ME demethylation, luminescence; series mostly up to 57 µM. In short, it runs like this:
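Human CYP1A2 (20nM) demethylated Luciferin-ME at its Km (100uM) in 100mM KPO4. After 10 min compound preincubation, NADPH regeneration ran the reaction 60 min at room temperature. Luciferin was read by luminescence, normalized to 57 uM furafylline.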

Assay [16] addresses Ubiquitin carboxyl-terminal hydrolase 1 (Homo sapiens) (UniProt O94782). Nature of the assay: Inhibitors of USP1/UAF1: Pilot qHTS (AID 504865; active = well fitted curve in the direction sought with a large enough effect; an effect the other way counts as inactive or inconclusive;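 note: rhodamine fluorescence freed from ubiquitin-rhodamine substrate followed over time; top concentration of the series differs between compounds; % is set by controls: 0 for no effect and ±100 for the full control effect; nearly all actives have a fitted effect of over 35% in size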). The note with it: purified USP1/UAF1, Ub-rhodamine cleavage fluorescence; series mostly up to 54.9 µM. In short, it runs like this:
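In 50mM HEPES pH 7.8 containing 0.5mM EDTA, 1mM TCEP, 0.1 mg/ml BSA and 0.01% Tween-20, 1nM USP1/UAF1 is exposed to compound for 15 min, then Ub-Rho (150nM final) is added and fluorescence is read over time.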

Where [17] appears, read: measured here: cell count channel max response.
Setting [18] is: measured here: lipid channel max response.

Inconclusive results are not listed. Activity calls are given as the source filed them. Unless noted, calls come from the whole dose curve; as a rule, active = well fitted curve in either direction with a large enough effect (not every such curve was filed as active); inconclusive = small, poorly fitted or top-dose-only effect, or another doubt; inactive = flat fitted curve, though single readings scatter.

Lysosomal acid glucosylceramidase (Homo sapiens), sequence (P04062 whole entry, looked up): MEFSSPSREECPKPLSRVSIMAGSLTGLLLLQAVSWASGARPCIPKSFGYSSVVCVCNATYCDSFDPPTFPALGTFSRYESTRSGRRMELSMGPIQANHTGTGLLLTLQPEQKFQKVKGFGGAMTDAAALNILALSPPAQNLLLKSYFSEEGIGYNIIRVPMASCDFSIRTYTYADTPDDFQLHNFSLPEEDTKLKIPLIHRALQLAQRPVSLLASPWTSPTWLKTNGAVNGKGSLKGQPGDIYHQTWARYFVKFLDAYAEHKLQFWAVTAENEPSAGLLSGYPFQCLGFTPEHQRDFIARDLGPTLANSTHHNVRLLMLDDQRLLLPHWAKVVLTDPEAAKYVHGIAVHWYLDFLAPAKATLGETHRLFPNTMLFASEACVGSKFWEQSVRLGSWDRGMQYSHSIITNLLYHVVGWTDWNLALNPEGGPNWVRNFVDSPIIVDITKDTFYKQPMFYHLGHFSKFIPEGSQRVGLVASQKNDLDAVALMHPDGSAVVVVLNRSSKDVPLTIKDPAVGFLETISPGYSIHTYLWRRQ
3',5'-cyclic-AMP phosphodiesterase 4B (Homo sapiens), sequence (Q07343 whole entry, looked up): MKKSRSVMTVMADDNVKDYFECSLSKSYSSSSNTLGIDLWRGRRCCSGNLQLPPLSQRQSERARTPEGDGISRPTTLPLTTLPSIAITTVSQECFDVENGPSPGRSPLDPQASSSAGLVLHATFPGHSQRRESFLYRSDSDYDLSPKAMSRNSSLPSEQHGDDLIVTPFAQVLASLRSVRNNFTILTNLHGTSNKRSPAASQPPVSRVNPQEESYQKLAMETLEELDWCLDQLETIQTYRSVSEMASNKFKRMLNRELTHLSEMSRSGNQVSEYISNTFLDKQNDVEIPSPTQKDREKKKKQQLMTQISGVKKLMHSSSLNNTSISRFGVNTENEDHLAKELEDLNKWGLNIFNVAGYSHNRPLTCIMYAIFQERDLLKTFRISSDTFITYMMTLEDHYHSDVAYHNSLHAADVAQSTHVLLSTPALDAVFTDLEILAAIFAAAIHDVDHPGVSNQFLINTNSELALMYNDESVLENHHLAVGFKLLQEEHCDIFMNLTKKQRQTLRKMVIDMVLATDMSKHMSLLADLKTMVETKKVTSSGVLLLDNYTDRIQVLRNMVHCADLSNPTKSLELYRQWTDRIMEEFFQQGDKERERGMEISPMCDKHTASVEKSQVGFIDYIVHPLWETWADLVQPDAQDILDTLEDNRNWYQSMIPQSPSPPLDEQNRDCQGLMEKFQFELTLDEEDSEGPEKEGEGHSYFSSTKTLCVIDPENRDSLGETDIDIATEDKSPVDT
Glucocorticoid receptor (Homo sapiens), sequence (P04150 whole entry, looked up, the tested form may be a part): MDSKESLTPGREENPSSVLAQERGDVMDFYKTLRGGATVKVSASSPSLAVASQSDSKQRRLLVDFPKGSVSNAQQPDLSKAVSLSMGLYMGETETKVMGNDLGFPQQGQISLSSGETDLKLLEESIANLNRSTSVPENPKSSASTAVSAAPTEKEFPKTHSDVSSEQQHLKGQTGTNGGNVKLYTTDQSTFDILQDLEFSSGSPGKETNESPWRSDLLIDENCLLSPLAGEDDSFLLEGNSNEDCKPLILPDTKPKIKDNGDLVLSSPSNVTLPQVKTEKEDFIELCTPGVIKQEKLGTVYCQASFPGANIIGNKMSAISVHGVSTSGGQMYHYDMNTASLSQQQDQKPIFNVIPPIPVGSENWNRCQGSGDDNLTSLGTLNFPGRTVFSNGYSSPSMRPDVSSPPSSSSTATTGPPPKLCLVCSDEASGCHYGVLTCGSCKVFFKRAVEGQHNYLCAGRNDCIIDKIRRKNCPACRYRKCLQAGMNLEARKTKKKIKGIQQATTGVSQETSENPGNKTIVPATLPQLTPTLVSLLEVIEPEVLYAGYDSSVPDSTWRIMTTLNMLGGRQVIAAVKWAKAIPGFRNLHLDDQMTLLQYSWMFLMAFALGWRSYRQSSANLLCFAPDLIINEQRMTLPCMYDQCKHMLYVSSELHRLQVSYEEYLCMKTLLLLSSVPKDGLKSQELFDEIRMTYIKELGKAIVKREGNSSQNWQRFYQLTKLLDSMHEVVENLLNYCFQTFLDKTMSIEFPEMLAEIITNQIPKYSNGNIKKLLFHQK
Cytochrome P450 3A4 (Homo sapiens), sequence (P08684 whole entry, looked up): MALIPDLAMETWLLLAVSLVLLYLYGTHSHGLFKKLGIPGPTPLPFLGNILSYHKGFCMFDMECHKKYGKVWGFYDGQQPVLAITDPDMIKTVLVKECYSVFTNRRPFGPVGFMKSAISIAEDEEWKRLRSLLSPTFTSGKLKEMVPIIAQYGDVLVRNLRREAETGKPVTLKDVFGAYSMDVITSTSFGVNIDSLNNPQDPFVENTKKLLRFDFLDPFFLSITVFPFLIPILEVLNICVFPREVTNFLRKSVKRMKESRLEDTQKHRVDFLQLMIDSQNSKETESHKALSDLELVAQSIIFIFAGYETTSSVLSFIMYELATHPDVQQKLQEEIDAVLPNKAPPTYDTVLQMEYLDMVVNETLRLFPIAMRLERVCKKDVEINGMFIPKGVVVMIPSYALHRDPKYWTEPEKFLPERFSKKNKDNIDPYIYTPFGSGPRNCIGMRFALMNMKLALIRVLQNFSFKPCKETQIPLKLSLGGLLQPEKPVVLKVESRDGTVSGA
Ubiquitin carboxyl-terminal hydrolase 1 (Homo sapiens), sequence (O94782 whole entry, looked up): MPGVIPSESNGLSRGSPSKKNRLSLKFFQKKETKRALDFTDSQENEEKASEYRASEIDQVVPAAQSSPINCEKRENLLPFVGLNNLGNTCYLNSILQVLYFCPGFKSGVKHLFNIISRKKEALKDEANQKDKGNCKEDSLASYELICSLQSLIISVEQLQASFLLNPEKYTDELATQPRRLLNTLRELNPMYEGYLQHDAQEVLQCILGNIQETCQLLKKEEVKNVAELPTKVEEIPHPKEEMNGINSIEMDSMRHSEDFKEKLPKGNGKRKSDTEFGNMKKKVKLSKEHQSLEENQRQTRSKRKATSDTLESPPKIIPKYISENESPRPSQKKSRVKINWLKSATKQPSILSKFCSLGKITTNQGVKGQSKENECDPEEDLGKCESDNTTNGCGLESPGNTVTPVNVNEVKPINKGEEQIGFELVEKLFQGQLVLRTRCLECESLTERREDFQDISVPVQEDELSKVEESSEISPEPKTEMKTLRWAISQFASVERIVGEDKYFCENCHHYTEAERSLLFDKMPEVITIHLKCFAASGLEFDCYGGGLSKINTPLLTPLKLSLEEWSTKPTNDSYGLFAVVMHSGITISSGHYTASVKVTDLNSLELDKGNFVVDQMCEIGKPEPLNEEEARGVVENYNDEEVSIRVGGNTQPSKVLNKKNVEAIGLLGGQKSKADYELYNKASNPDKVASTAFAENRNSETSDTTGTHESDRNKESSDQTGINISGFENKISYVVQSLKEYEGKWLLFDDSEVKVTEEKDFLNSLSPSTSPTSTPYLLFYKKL
Cytochrome P450 1A2 (Homo sapiens), sequence (P05177 whole entry, looked up): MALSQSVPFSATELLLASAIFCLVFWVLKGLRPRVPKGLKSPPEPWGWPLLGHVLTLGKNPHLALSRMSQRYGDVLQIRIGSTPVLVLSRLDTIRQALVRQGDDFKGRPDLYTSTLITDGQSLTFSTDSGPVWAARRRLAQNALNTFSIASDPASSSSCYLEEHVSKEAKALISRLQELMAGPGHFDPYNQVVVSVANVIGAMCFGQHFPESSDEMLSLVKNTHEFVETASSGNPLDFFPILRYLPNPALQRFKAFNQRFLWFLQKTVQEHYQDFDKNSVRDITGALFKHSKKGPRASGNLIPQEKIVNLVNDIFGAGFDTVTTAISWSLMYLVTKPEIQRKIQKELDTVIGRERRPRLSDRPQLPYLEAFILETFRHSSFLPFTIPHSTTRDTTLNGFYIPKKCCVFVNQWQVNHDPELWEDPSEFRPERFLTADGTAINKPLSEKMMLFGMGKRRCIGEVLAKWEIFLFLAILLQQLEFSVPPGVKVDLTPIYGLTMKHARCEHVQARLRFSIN

On to `COc1ncc2nc(-c3cn(C)c4ccccc34)c(=O)n(Cc3ccc(F)cc3)c2n1`, for which the values for the Potency in assay [1], in assay [5] and in assay [8] were > 11.4 µM (inactive), > 9.22 µM (inactive) and 6.31 µM (active), respectively. For the same compound, the activity change, negative = inhibition in assay [2] was 10.6% (inactive); in assay [3] it was -4.65% (inactive); in assay [10], 3.02% (inactive). For the same compound, in assay [4], the activity, negative = inhibition is 20.2% (inactive). In addition, the Potency entry in assay [6], in assay [7] and in [9] was “inactive” throughout. The figures for the max response in [10] (setting [17]) and in assay [10] (setting [18]) were 18.8% and 23.9%, respectively. Moreover, the outcome in [11] was inactive.
As for `COCC(=O)N1CCC2(CCCN(c3ccc(-c4ccccc4)cc3)C2)CC1`, the Potency in assay [1] was > 11.4 µM (inactive); in [12], > 46 µM (inactive). In addition, the activity change, negative = inhibition in assay [2] is -7.31% (inactive); in [3] it was 3.92% (inactive); in [10], -5.34% (inactive). Also, the activity, negative = inhibition in assay [4] is -7.13% (inactive). In addition, the Potency entry in assay [6] and in assay [7] was “inactive” each time. In addition, the max response in [10] (setting [17]) came out at 18.5%; in assay [10] (setting [18]), 14.9%. In addition, the outcome in assay [11] was inactive.
As for `Cc1nc2cnc(N3CCNCC3)nc2n(C2CC2)c1=O`, the Potency in assay [1] is > 11.4 µM (inactive); in assay [5], > 9.22 µM (inactive). The activity change, negative = inhibition in assay [2] is 5.94% (inactive); in assay [3], 3.04% (inactive); in assay [10], 0.607% (inactive). Moreover, the activity, negative = inhibition in assay [4] is -7.48% (inactive). Further, the Potency entry in assay [6] and in assay [7] was “inactive” each time. Besides, the max response in [10] (setting [17]) is 18.2%; in assay [10] (setting [18]), 19.1%. Further, in assay [11], the result was inactive.
`Cc1noc(C)c1-c1nc(NCc2cccnc2)c2ccccc2n1`: the Potency was > 11.4 µM (inactive) in [1], > 46 µM (inactive) in [5] and > 46 µM (inactive) in [12]. Also, the activity change, negative = inhibition was 2.83% (inactive) in assay [2], -10.7% (inactive) in assay [3] and 11.8% (inactive) in assay [10]. Moreover, the activity, negative = inhibition in assay [4] was -14.2% (inactive). In addition, the Potency entry in assay [6] and in assay [13] was “inactive” in each case. The call in [14] and in [11] was inactive. Moreover, the max response in [10] (setting [17]) is 12.2%; in assay [10] (setting [18]), 21%.
In the case of `CS(=O)(=O)Nc1cccc(-c2nc(NCc3cccs3)c3ccccc3n2)c1`, the Potency in [1] was > 2.29 µM (inactive); in assay [15] it was 1 µM (active); in assay [5], > 46 µM (inactive); in assay [12], > 46 µM (inactive); in assay [8], 3.16 µM (active). The results for the activity change, negative = inhibition in assay [2] and in [10] were -19.7% (inactive) and 6.98% (inactive), respectively. Also, the Potency entry in assay [6], in assay [9], in [13] and in assay [16] was “inactive” throughout. Moreover, the result in [14] and in assay [11] was inactive. In addition, the results for the max response in [10] (setting [17]) and in assay [10] (setting [18]) were -9.8% and -2.81%, respectively.
In the case of `COc1ccccc1CNc1ncncc1-c1ccccc1CN(C)C`, the Potency in assay [1] is > 11.4 µM (inactive); in assay [5] it was > 46 µM (inactive); in [12], > 46 µM (inactive). Besides, the values for the activity change, negative = inhibition in assay [2], in assay [3] and in assay [10] were -14.2% (inactive), -25.5% (inactive) and 5.27% (inactive), respectively. Moreover, the activity, negative = inhibition in assay [4] is 6.72% (inactive). The Potency result in assay [6], in assay [7], in [13] and in assay [16] was “inactive” in each case. Moreover, the compound was classed as inactive in assay [14] and in assay [11]. Further, the figures for the max response in assay [10] (setting [17]) and in assay [10] (setting [18]) were 12.7% and 17.5%, respectively.
